Screening data from PubChem.
DT40 TDP1 CPT = qHTS for Inhibitors of human tyrosyl-DNA phosphodiesterase 1 (TDP1): qHTS in cells in presence of CPT. chicken DT40 Tdp1-/-;hTDP1 cells + 20 nM CPT, ATP luminescence, 48 h. Potency, µM (titrated, usually from 46.2 µM), without a hit: top-dose activity change, negative = growth inhibition, usual class: inhibitors. 12% of 420,000 active; also: potency is read from the fitted curve at half-maximal effect; % is scaled to controls: 0 for no effect and ±100 for the full control effect; nearly all actives have a fitted effect of over 55% in size
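Chicken DT40 Tdp1-/- cells stably complemented with human TDP1 were seeded at 400 cells/well in medium containing 20 nM camptothecin, exposed to pin-transferred compounds, and grown at 37 °C for at least 48 hr. Viability was read as ATP luminescence.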
TDP1 inh = qHTS Assay for Inhibitors of Tyrosyl-DNA Phosphodiesterase (TDP1); 0.28% of 350,000 active; AID 485290, 2010; Tyrosyl-DNA phosphodiesterase 1 (Homo sapiens), Q9NUW8; Potency, µM (highest dose often 130 µM), inactives show at the top dose activity change, negative = inhibition, actives largely listed as inhibitors; recombinant TDP1, AlphaScreen DNA substrate cleavage; also: potency is read from the fitted curve at half-maximal effect; % is scaled to controls: 0 for no effect and ±100 for the full control effect; nearly all actives have a fitted effect of over 40% in size
Target sequence (Q9NUW8 whole entry, looked up): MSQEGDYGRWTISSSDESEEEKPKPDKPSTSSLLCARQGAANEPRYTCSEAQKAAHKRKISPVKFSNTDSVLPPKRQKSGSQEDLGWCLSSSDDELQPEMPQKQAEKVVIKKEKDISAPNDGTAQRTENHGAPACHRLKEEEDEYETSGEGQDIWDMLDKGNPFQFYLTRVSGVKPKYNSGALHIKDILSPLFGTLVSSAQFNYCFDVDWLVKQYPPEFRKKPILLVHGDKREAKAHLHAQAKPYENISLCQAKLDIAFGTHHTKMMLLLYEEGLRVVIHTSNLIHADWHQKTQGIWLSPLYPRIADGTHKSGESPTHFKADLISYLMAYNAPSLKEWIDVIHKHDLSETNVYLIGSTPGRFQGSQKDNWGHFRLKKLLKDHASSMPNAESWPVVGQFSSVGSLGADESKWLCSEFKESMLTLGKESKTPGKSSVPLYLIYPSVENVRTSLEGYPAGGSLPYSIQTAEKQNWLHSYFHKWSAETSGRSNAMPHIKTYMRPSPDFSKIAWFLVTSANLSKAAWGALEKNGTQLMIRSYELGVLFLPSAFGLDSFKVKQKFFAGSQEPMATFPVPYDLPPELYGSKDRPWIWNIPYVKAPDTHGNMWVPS
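AlphaScreen read-out: signal falls as enzyme removes the 3' tyrosine-FITC from a 5'-biotinylated DNA oligo (15 nM, 5 min, RT). Enzyme was E. coli-made recombinant Tdp1 at 1 nM, exposed to compound for 15 min beforehand; beads 10 ug/ml, 10 min.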
uPA surface inh = qHTS for Inhibitors of Cell Surface uPA Generation. 0.31% of 330,000 active. cell surface uPA generation assay, qHTS. Potency, µM (highest dose often 38.3 µM), for inactives: at the highest dose activity change, negative = inhibition, usual class: inhibitors; active = well fitted inhibition curve with a large enough effect; inconclusive = small, poorly fitted or top-dose-only effect; inactive = no such curve, though single readings can be large or run the other way; tested in mouse RAW 264.7 cells; also: potency is read from the fitted curve at half-maximal effect; % is scaled to controls: 0 for no effect and ±100 for the full control effect; nearly all actives have a fitted effect of over 55% in size
TDP1 cell noCPT = qHTS for Inhibitors of human tyrosyl-DNA phosphodiesterase 1 (TDP1): qHTS in cells in absence of CPT; AID 686978, 2013; DT40 Tdp1-/- hTDP1 cells, no CPT, ATP luminescence, 48 h; Potency, µM (series often up to 46.2 µM), for inactives: top-dose activity change, negative = growth inhibition, hits mostly inhibitors; 15% of 420,000 active; also: potency is read from the fitted curve at half-maximal effect; % is scaled to controls: 0 for no effect and ±100 for the full control effect; nearly all actives have a fitted effect of over 55% in size
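Seeded 400 DT40-hTDP1 cells/well (vehicle DMSO, no 20 nM CPT); pinned compounds; ≥48 hr at 37 °C; CellTiter-Glo luminescence as viability measure.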
miR-21 reporter = qHTS Assay for Modulators of miRNAs and/orActivators of miR-21 | HeLa miR-21 FLuc reporter, luciferase, 48 h | Potency, µM (top dose mostly 38.3 µM), for the others: at the top dose activity change, positive = activation, usual class: activators | 340,000 tested, under 10 active;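 also: % of control where 0% means no effect; miR-21 action dims this reporter so a rising signal means less miR-21 action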
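HeLa miR-21-FLuc reporter line, endogenous miR-21; 2000 cells/well in DMEM/10% FBS; compound titration up to ~40uM final, 48 h, 37 degree Celsius; luciferase detection reagent, 15 min lysis, CCD luminescence.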
Numbers without * were called inactive; ? = inconclusive; / = not tested or not shown; [ ] = dose if it differs, or a comment. Most compounds without a hit are left out; they make up all but 16% or so of the library. Unless noted, calls follow the shape of the dose curve; as a rule, active = well fitted curve in the direction sought with a large enough effect; inconclusive = small, poorly fitted or top-dose-only effect, or another doubt; inactive = no such curve, though single readings can be large; an effect the other way counts as inactive or inconclusive.

SMILES	DT40 TDP1 CPT	TDP1 inh	uPA surface inh	TDP1 cell noCPT	miR-21 reporter
Cc1ccc(S(=O)(=O)Nc2cccc(-c3ccc4nnc(C)n4n3)c2)s1	-28%	-5%	-4%	?	-5%
CC1CC(C)CN(C(=O)CCCn2c(=O)c3cccn3c3cccnc32)C1 (stereo not drawn)	-20%	4%	15%	1%	-7%
COc1cccc(CNC(=O)CCn2c(=O)c3cccn3c3ccc(F)cc32)c1OC	?	5%	/	23µM*	4%
CCCCc1nnc(NC(=O)c2oc3ccccc3c2C)s1	0%	0%	-2%	-13%	/
COc1ccc(/C=N/Nc2cc(C)nc3ccc(Br)cc23)cc1	?	/	-6%	8.2µM*	?
CCOC(=O)c1ccc(NC(=O)CCc2nc3cccnc3n2Cc2cccs2)cc1	?	6%	/	18µM*	-7%
Cc1onc(-c2c(F)cccc2Cl)c1C(=O)NC1=NCCS1	-23%	-4%	/	?	6%
N#CC1=C(N)Nc2ncnn2C1c1ccc([N+](=O)[O-])cc1 (stereo not drawn)	-19%	/	-14%	-1%	0%
Cc1cccc(-c2nnc(SCc3cc(=O)[nH]c4ccccc34)n2C)c1	-2%	-1%	4%	-18%	-2%
COCCCn1c(C(=O)NC2CCCCC2C)cc2c(=O)n3cccc(C)c3nc21 (stereo not drawn)	16µM*	0%	15%	21µM*	-4%
Cc1ccc(C2CN(c3ccccc3)CC2C(=O)c2ccc(F)cc2)cc1 (stereo not drawn)	?	3%	6%	?	-7%
C=CCn1c(COc2ccc(Cl)cc2)nnc1SCC(=O)N/N=C/c1cccc(O)c1	?	3%	-12%	?	1%
COCCCn1c(C(=O)Nc2ccc3c(c2)OCO3)cc2c(=O)n3ccccc3nc21	18µM*	2%	5%	26µM*	-2%
Cc1ccc(NC(=O)c2ccc(-c3cccc(Cl)c3C)o2)cc1	-23%	-2%[12.3 µM]	/	?	-29%
N=C1SCC(=O)N1c1ccccc1Cl	20%	/	2%	-11%	1%
COc1ccc(C(=O)NCC(c2ccco2)N2CCCC2)cc1S(=O)(=O)N1CCCCC1C (stereo not drawn)	-23%	0%	-6%	-10%	/
CC(=O)c1cccc(NC(=S)NNC(=O)c2ccc(C)c([N+](=O)[O-])c2)c1	-8%	8%	-17%	0%	-16%
O=C(CCc1nc2ccccc2c(=O)[nH]1)NCCN1C(=O)S/C(=C\c2ccccc2Cl)C1=O	?	/	-4%	?	/
CC(NC(=O)C(=O)Nc1c2c(nn1-c1ccccc1)CSC2)c1ccccc1 (stereo not drawn)	15µM*	13%	/	21µM*	-4%
Cc1ccccc1N(CC(=O)N/N=C/c1cc(Br)c(C)o1)S(C)(=O)=O	-11%	8%	4%	?	-9%
Cc1cc(C)cc(NC(=O)[C@H](NC(=O)[C@@H]2Cc3ccccc3CN2)c2ccccc2)c1	?	8%	0%	26µM*	-11%
COc1cccc(Nc2nc(C(N)C3CCCCC3)cs2)n1 (stereo not drawn)	?	/	/	23µM*	/
N#CC1=C(SCC(N)=O)NC2=C(C(=O)c3ccccc32)C1c1ccc(Cl)cc1 (stereo not drawn)	29µM*	4%	-2%	16µM*	-23%
O=C(Nc1ccncc1)Nc1cccc(C(F)(F)F)c1	?	2%[56.1 µM]	?	15µM*	24%
S=c1[nH]c(-c2ccccc2)cn1/N=C/c1cccs1	-97%	6%	-1%	8.2µM*	-10%
SMILES	DT40 TDP1 CPT	TDP1 inh	uPA surface inh	TDP1 cell noCPT	miR-21 reporter
COc1ccc2[nH]c(=O)c(CN(C(=O)C3CCCO3)c3cccc(C)c3)cc2c1 (stereo not drawn)	/	3%	/	/	-7%
Cc1nc2ncnn2c(N2CCCC(C(=O)Nc3ccc4c(c3)CCC4)C2)c1C (stereo not drawn)	21µM*	9%	/	23µM*	15%
Cc1c2cnn(-c3ccccc3)c(=O)c2c(C)n1CC(=O)NCCc1ccc(Cl)cc1	-18%	-3%	/	-4%	3%
COc1ccc(CNC(=O)C2CCN(S(=O)(=O)c3c(C)noc3/C=C/c3ccccc3F)CC2)cc1	?	-5%	/	-16%	5%
CCCN(CCC)Cc1c(C(=O)N/N=C/C(C)=C\c2ccccc2)nnn1-c1nonc1N	16µM*	-2%	-1%	26µM*	0%
Fc1cccc2sc(Nc3nc4ccccc4s3)nc12	?	0%	2%	12µM*	-58%
CC1CCCN(CCCNC(=O)c2ccc3c(c2)N(Cc2ccccc2F)C(=O)c2ccccc2S3(=O)=O)C1 (stereo not drawn)	23µM*	4%	?	15µM*	15%
CCCN(C(=O)c1sc2nc3n(c(=O)c2c1C)CCCC3)c1ccccc1C	18µM*	9%	/	?	-5%
Cc1cnc(SCCN2CCOCC2)nc1C1CCCN(C(=O)c2cccc3c(C)c(C)[nH]c23)C1 (stereo not drawn)	0%[9.04 µM]	/	/	16µM*	/
Nc1c(C(=O)NCCN2CCOCC2)c2nc3ccccc3nc2n1CCc1ccccc1F	?	1%	-9%	?	14%
CCOC(=O)C(C)(C)Sc1nc2c(cnn2-c2ccc(F)cc2)c(=O)[nH]1	18%	/	-2%	-5%	-5%
O=C(Nc1ccc2[nH]ncc2c1)c1ccccc1Cl	-14%	2%	-12%	-16%	-1%
O=C(CCC(=O)N1CCN(c2ccccc2F)CC1)N1CCN(c2ccc(F)cc2)CC1	?	2%	-1%	16µM*	16%
COc1ccc(CC(=O)Nc2ccc(S(=O)(=O)N3CCCCC3)cc2)cc1OC	?	10%	-2%	?	6%
CCOC(=O)c1[nH]c2cc(OC)c(OC)cc2c1NC(=O)C(C)N1CCN(Cc2ccccc2)CC1 (stereo not drawn)	?	0%	-9%	18µM*	10%
COc1ccc(S(=O)(=O)N2CCC(C(=O)NCCOc3ccccc3F)CC2)cc1OC	-7%	2%	0%	-29%	/
CCN1C(=O)[C@@H]2[C@@H](c3ccc(-c4ccc(C(C)=O)cc4)c(OC)c3)N3CCCC[C@@]3(C(=O)OC)[C@@H]2C1=O	?	2%	14%	15µM*	/
CCc1[nH]c(=O)[nH]c1C(C)S(=O)(=O)c1ccc(C)cc1 (stereo not drawn)	?	7%	-4%	?	5%
O=C(N/N=C/c1ccc([N+](=O)[O-])o1)c1cc(-c2ccncc2)nc2ccccc12	7.1µM*	-4%	/	3.2µM*	14%
COc1ccc(N2CCN(C(=O)C(=O)c3cn(CC(=O)N4CCCC4)c4ccccc34)CC2)cc1	21µM*	/	/	?	/
Cc1ccc(CN2CCC(CNC(=O)c3cc4ccc5cccnc5c4[nH]3)CC2)cc1	16µM*	7%	/	16µM*	?
Cc1cnc(SCc2ccccn2)nc1C1CCCN(C(=O)c2cc3ccccc3oc2=O)C1 (stereo not drawn)	16µM*	/	/	21µM*	/
